# ANO1 block: mouse TMEM16A channel inhibition, primary screen. Q8BHY3. HEK293 TMEM16A/YFP iodide influx fluorescence, ionomycin. normalized B-score (activity score, 25-100; higher = stronger inhibition) at 10 µM. actives 1.2% (n = 310,000). AID 588511;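 active means ratio plate-corrected score three or more library SD toward inhibition, starting fluorescence score within five deviations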;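 further: score derived from kinetic fluorescence span divided by baseline fluorescence per well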
# MPTP block: inhibitors of mitochondrial permeability transition pore; isolated mouse mitochondria, Ca2+ swelling absorbance, 30 min; actives 1.4% (n = 360,000); inhibition, % at 10 µM;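 active means inhibition of 50% or more, scaled per plate between neutral and stimulator controls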;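 further: 0% = DMSO wells given calcium and 100% = 1 mM EGTA wells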
# CRFBP-R2 block: CRF-BP/CRF-R2 complex antagonism; HEK293 CRF-R2/CRF-BP, CRF-induced calcium fluorescence; inhibition, % at 11.8 µM; actives 0.59% (n = 350,000);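 active means inhibition of the ligand-induced calcium signal above about 50% at the single tested concentration, limit read from the data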
# GRIN3A LBD mod: modulators (binders) of human NR3A ligand-binding domain; actives 2.5% (n = 340,000); NR3A LBD differential scanning fluorimetry, Tm shift; 0% = protein alone, 100% = glycine-bound protein; Tm shift relative to glycine control, % at 25 µM;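 active means melting temperature shift of at least 10% of the positive control shift, at one fixed dose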
# CRFR2-BP ag: agonists of human CRF-binding protein/CRF-R2 receptor complex. HEK293 CRF-R2/CRF-BP, calcium dye fluorescence (FLIPR); percent of saturating CRF peptide response. activation, % at 13.2 µM. actives 0.46% (n = 350,000);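 active means activation of at least 50%, plus an integration ratio under a set limit after plate pattern correction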;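 further: plate controls were neutral control wells without compound for no effect and CRF at EC100 for full effect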
# TMEM16A act: activators or potentiators of mouse TMEM16A chloride channel; Q8BHY3; HEK293 TMEM16A/YFP-H148Q/I152L, iodide quench fluorescence; hits give low values; B-score at 10 µM; actives 0.3% (n = 340,000);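 active means fluorescence-ratio B-score plate-corrected deviation score at least 3 library SD below zero, with starting fluorescence score within 5 deviations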;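 further: channel opened by trigger with iodide after compound preincubation; score built on the fluorescence ratio of max minus min over baseline; more negative score means more quench and so TMEM16A activation or potentiation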
# The depositor's hits bear a star; i = inactive; · = no result shown. Rows were chosen to be rich in hits. Some 5.1% of all compounds tested hit in one or more screens of this group.
SMILES,ANO1 block,MPTP block,CRFBP-R2 block,GRIN3A LBD mod,CRFR2-BP ag,TMEM16A act
CCOC(=O)Cc1csc(NC(=O)c2sc3nc4cc(C)ccc4cc3c2N)n1,i,-1,-58,28*,16,i
Fc1cccc(Nc2ncnc3c2cnn3-c2ccccc2)c1,i,4,-23,28*,11,i
COc1ccc2nc(NC(C)=O)sc2c1,i,-2,-5,1,-1,i
CC1(NC(=S)Nc2ccccc2)CCS(=O)(=O)C1 (stereo not drawn),i,1,5,1,-1,i
CCCCS(=O)(=O)Nc1ccc2ncn(C)c(=O)c2c1,i,-2,10,11*,-1,i
O=C(Nc1ccc(Cl)cn1)Nc1ccc(Cl)cn1,i,5,-17,29*,1,i
O=C(Oc1ccc2ccccc2c1)c1ccccc1,i,0,6,19*,1,i
Cc1cc(C)c(S(=O)(=O)c2ccccc2C)c(Cl)n1,i,0,-11,-2,-2,i
O=c1ccn([C@@H]2O[C@H](CNCc3ccc(-c4cc(C(F)(F)F)ccc4Cl)o3)[C@@H](O)[C@H]2O)c(=O)[nH]1,·,1,-10,17*,-4,·
N#C/C(=C/c1ccc(O)c([N+](=O)[O-])c1)C(=O)Nc1ccccc1,25*,32,11,-8,-2,i
Nc1c(Cl)ncnc1N/N=C/c1ccc(O)cc1,i,1,16,14*,-2,i
C=CCN(C(=O)CCC(=O)Nc1cc(C)on1)C(C(=O)NC(C)(C)C)c1cccc(OC)c1OC (stereo not drawn),i,1,-13,401*,-2,i
CN(C(=O)COC(=O)COc1ccc2c(c1)CCC2)c1c(N)n(Cc2ccccc2)c(=O)[nH]c1=O,i,-1,-5,18*,-2,i
C[C@H](NC(=O)c1ncn2c1c(=O)[nH]c1ccc(Br)cc12)c1ccccc1,·,0,-4,·,-1,·
Cc1cc(C)c(C(=O)N(CCN(C)C)CC2CCCN(Cc3ccccc3F)C2)o1 (stereo not drawn),i,0,5,-1,-1,i
COc1ccc(NC(=O)Cn2nnc(C(=O)NCc3ccc(C)cc3)c2N)cc1Cl,i,1,-3,17*,3,i
COc1ccc(NC(=O)Nc2ccccc2SC)cc1,i,2,41,-1,0,i
Cc1ccc(C(=O)Nc2ccccc2N2CCOCC2)cc1S(=O)(=O)N1CCOCC1,·,1,-9,0,0,i
O=C(CCN1CCCCC1)c1ccc2c(c1)OCO2,i,19,51*,2,-2,i
COc1ccccc1Nc1cc(C(=O)N2CCc3ccccc3C2)c2ccccc2n1,i,·,·,·,·,·
Fc1cccc(NC(=S)N2CCn3cccc3C2c2cccnc2)c1 (stereo not drawn),i,0,-11,3,2,i
Cc1ccc(-n2nc3ccc(NC(=O)/C=C/c4ccco4)cc3n2)cc1,i,5,-20,24*,1,i
C/C(=N\NC(=O)C(C)Oc1ccc([N+](=O)[O-])cc1)c1ccccn1 (stereo not drawn),i,2,55*,-1,0,i
CCCC(=O)NC(NC(=S)Nc1ccc(S(N)(=O)=O)cc1)C(Cl)(Cl)Cl (stereo not drawn),i,0,-21,-22,0,i
CC(=O)C1=CCC(c2ccccc2F)N(S(=O)(=O)c2ccc(C)cc2)C1 (stereo not drawn),·,1,·,·,·,·
SMILES,ANO1 block,MPTP block,CRFBP-R2 block,GRIN3A LBD mod,CRFR2-BP ag,TMEM16A act
CC(C)(C)c1ccc(-c2noc(-c3ccno3)n2)cc1,i,1,-13,12*,0,i
CCOC(=O)c1c(-c2cc(OC)c(OC)c(OC)c2)csc1N,·,0,9,·,-2,·
Nc1c(-c2ccc3c(c2)OCCO3)oc2ccccc2c1=O,i,-1,13,0,4,i
CCOc1ccc(N2CC(C(=O)NCc3nnnn3-c3ccc(C)c(C)c3)CC2=O)cc1 (stereo not drawn),i,-1,54*,3,0,i
CC=C1OC(n2cnc3c(N)ncnc32)C(O)C1O (stereo not drawn),·,-1,·,·,·,·
CN(C)C(CNC(=O)c1coc2ccccc2c1=O)c1ccccc1 (stereo not drawn),i,-2,-3,2,1,i
O=C(NCc1ccco1)C1CCN(C(=O)c2cc3sccc3n2Cc2ccc(Cl)cc2)CC1,100*,3,9,1,-1,i
CN(CC(=O)NCc1ccc(F)cc1)S(=O)(=O)c1ccc(Br)s1,i,2,72*,-2,-1,i
O=C(c1cccs1)N1C[C@H](O)[C@@H](n2cc(-c3ccc(F)cc3)nn2)C[C@@H]1c1ccccc1,·,-1,4,·,-1,·
CCn1c(C(C)NS(=O)(=O)c2ccc(Cl)cc2)n[nH]c1=S (stereo not drawn),i,-1,12,1,-3,i
CCOC(=O)c1cc(C)sc1NC(=O)CCC(=O)O,i,-1,59*,-3,5,i
Cc1ccc(O)c(C2=NNC(O)(C(F)(F)F)C2)c1 (stereo not drawn),25*,10,24,-6,3,i
O=S(=O)(Nc1ccc(-c2ccc(N3CCOCC3)nn2)cc1)c1ccc(Cl)c(Cl)c1,25*,-1,-8,5,1,i
C=CCOc1nc2c(c(=O)n(Cc3ccc(Cl)c(Cl)c3)c(=O)n2C)n1C,i,1,51*,-3,-2,i
Clc1ccccc1OCCn1cnc2ccccc21,i,-1,26,0,0,i
CC(/C=C1\SC(=S)N(NC(=O)c2cccc(O)c2)C1=O)=C\c1ccccc1,i,12,6,22*,4,i
CN(NC(=O)Nc1ccccc1)c1cnn(C)c(=O)c1Cl,i,1,120*,-3,3,i
COc1cc(OC)c(OC)cc1/C=N/n1c(-c2n[nH]c3c2CCC3)n[nH]c1=S,i,1,11,-1,-3,i
CC1=C(C(=O)OC(C)C)C(c2cccs2)N2C(=O)C(C)SC2=N1 (stereo not drawn),i,-1,50*,0,1,i
N#C/C(=C\c1ccc(F)cc1)c1nc(-c2ccco2)cs1,i,3,-9,24*,4,i
